CYP2C19 act = cytochrome P450 2C19 (human) activation | 96,000 tested, under 10 active | recombinant CYP2C19, luciferin-H EGE luminescence; stronger effect = higher value; 0 = fully inhibited enzyme, 1 = untreated enzyme | P33261 | activation factor at 5 µM;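 active = activation factor of at least 2 at 5 µM in the primary screen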;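 also: 0 = wells with 2.5 mM tranylcypromine and 1 = vehicle-only wells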
Target sequence (P33261 whole entry, looked up): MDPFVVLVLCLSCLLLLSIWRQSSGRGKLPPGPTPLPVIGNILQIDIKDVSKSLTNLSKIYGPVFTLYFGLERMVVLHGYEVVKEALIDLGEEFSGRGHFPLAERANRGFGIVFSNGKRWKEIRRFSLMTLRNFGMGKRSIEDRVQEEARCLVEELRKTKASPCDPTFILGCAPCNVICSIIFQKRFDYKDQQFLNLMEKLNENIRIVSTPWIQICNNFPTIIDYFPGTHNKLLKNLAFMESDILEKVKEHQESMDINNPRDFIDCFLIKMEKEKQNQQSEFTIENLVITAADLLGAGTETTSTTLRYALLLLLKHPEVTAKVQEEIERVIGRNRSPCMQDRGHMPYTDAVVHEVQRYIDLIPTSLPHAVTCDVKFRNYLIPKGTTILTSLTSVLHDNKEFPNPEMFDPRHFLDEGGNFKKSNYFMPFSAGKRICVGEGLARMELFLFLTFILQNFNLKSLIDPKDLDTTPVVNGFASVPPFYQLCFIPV
CYP2C9 act = CYP2C9 (human) activation; hit rate 1.4% among 96,000; P11712; AID 1024; activation factor at 5 µM; recombinant CYP2C9, luciferin-H conversion, luminescence; stronger effect = higher value; factor 1 = untreated enzyme, 0 = blocked;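 active = activation factor of 2 or more for CYP2C9 at a 5 µM dose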;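 also: 0 = sulfaphenazole-blocked wells and 1 = vehicle-only wells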
CYP2C19 inh = inhibitors of human CYP2C19; CYP2C19 Supersomes, luciferin-H EGE luminescence, 30 min; hit rate 21% among 96,000; P33261; inhibition, % at 5 µM;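 active = CYP2C19 inhibition above a set limit at 5 µM in the primary screen, cut at about 50% in these data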;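 also: plate controls were negative control wells for no effect and 2.5 mM tranylcypromine positive control for full effect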
Measles CPE = protection of cells from measles virus. hit rate 1.5% among 140,000. AID 841. protection (pct of control), % at 4 µM. Measles virus-infected cells, CPE protection, absorbance; in the data active = protection mostly above about 24%, no sharp cut-off; inactive = mostly below about 26%
CYP2C9 inhib = inhibitors of human CYP2C9 | CYP2C9 Supersomes, luciferin-H conversion, luminescence | inhibition, % at 5 µM | hit rate 20% among 96,000 | AID 777;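 active = blocking of liver enzyme CYP2C9 beyond about 50% at 5 µM, limit read from the data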
* = called active by the depositor; x = no result given. Compounds with a hit are over-represented: about 22% of the library has one in this group of screens.

SMILES	CYP2C19 act	CYP2C9 act	CYP2C19 inh	Measles CPE	CYP2C9 inhib
Cc1nn2c(-n3ccnc3C)c3c(nc2c1-c1ccccc1)CCC3	0.1	0.4	90*	6	62*
COc1ccc(OCC(=O)Nc2ccccc2OC(F)F)cc1	0.5	1	49	31	5
COc1ccc(C2CCCN2C(=O)Nc2ccc(F)cc2)cc1OC (configuration not stated)	x	x	x	4	x
CN1C(=S)SC(N2OC3C(=O)N(c4ccccc4)C(=O)C3C2c2ccc(Cl)cc2)C1(C)C (configuration not stated)	x	x	x	18	x
CCOc1ccc(CC(=NCCO)C2=C(O)CC(C)(C)CC2=O)cc1OCC	x	x	x	13	x
c1ccc(-c2noc(-c3ccncc3)n2)nc1	0.3	0.7	68*	4	25
COC(=O)c1ccc(N2C(=O)CC(Sc3n[nH]c(C)n3)C2=O)cc1 (configuration not stated)	0.9	1	8	13	5
CN(C)c1oc(-c2ccccc2Cl)nc1C#N	0.4	2.8*	62*	2	-179
CCOc1ccc(C2OC(=O)Cc3cc(OC)c(OC)cc32)cc1 (configuration not stated)	0.6	0.7	35	12	26
Cc1cccc(NC(=O)CN(C)S(=O)(=O)c2ccc(Cl)cc2)n1	0.7	1.3	33	21	-25
O=C(CSc1nc2ncc(Br)cc2[nH]1)Nc1ccc2c(c1)OCO2	0.3	0	72*	1	96*
O=C1CCCC2=C1C(c1ccccc1)CC(=O)N2c1ccccc1 (configuration not stated)	0.2	0.9	78*	4	6
O=C(Cn1c(C(F)(F)F)nc2ccccc21)Nc1ccccc1N1CCOCC1	0.6	0.2	38	1	82*
O=C(Nn1cnnc1)c1cc2cc(Br)ccc2oc1=O	0.5	0.6	54*	10	38
Cc1csc(-c2cnn(-c3ccccc3)c2NC(=O)c2cccc(C(F)(F)F)c2)n1	0.8	0.5	22	22*	48
Cc1ccc(NC(=O)CO/N=C(\N)c2nonc2N)cc1	0.3	0.8	70*	8	20
Cc1ccc(C2OCC3(CO)COC(c4ccc(C)cc4)N23)cc1 (configuration not stated)	0.3	0.6	72*	22	41
C=C(C)c1cccc(C(C)(C)NC(=O)N2CC(C)OC(C)C2)c1 (configuration not stated)	0.3	0.9	69*	18	8
O=C(CSc1nnc(-c2ccccn2)n1Cc1ccco1)c1ccc(Cl)cc1	0.7	0.3	27	6	71*
O=C1Nc2ccccc2C1(c1ccccc1)c1ccccc1	0.3	0.3	72*	52*	74*
Cc1c(CC(=O)O)c(=O)oc2cc(OCc3nn[nH]n3)ccc12	1.1	1	-12	3	-2
Cc1nc2nc[nH]n2c(=O)c1CCC(C)C	0.9	0.8	10	x	25
Cc1cc(Cl)ccc1OCC(=O)N1CCCN(C(=O)COc2ccc(Cl)cc2C)CC1	x	x	x	5	x
CC1c2[nH]c3ccccc3c2CCN1S(C)(=O)=O (configuration not stated)	0	1	98*	4	3
O=C(NCc1ccco1)c1ccc2nc3sc4c(c3c(=O)n2c1)CCCC4	0.8	0.6	19	3	40
SMILES	CYP2C19 act	CYP2C9 act	CYP2C19 inh	Measles CPE	CYP2C9 inhib
CC1=C(n2nnc([N+](=O)[O-])n2)C(c2cccnc2)C(C#N)=C(N)O1 (configuration not stated)	x	x	x	14	x
COC(=O)COc1cccc2c(=O)n(CC(=O)N3CCCc4ccccc43)ccc12	0.9	0.9	6	4	8
CC(=O)Nc1ccc2c(c1)C(=O)c1ccccc1C2=O	0.7	0.4	30	22	63*
CCCCSc1nnc(-c2ccc(NC(C)=O)cc2)n1C	x	x	x	11	x
CCOC(=O)Cc1csc(NC(=O)c2ccc(Br)o2)n1	0.6	0.4	45	6	60*
COc1ccccc1N(CC(=O)NCc1ccccn1)S(C)(=O)=O	0.9	1	5	11	0
COCCCNC(=S)NC(=O)c1ccc(C)cc1	x	x	x	9	x
COc1cccc(CNC(=O)C2CCN(S(=O)(=O)c3c(C)nn(C)c3C)CC2)c1	1	1.3	4	4	-28
O=c1cc(O)n(-c2ccc(Cl)cc2)c(=S)[nH]1	0.9	0.6	12	13	43
COC(=O)CCC(=O)NNC(=O)c1cccc(Br)c1	x	x	x	7	x
O=C(Nc1sccc1C(=O)NCc1ccco1)c1cccnc1	0.8	0.1	24	24	90*
O=C(NCC(c1cccnc1)N1CCN(c2ccc(F)cc2)CC1)OCc1ccccc1 (configuration not stated)	0.1	0.2	85*	1	82*
CC(=O)Nc1ccc(N(C)S(C)(=O)=O)cc1	1.1	1	-15	39*	-3
Cc1cc(C)cc(N2C(=O)CC(n3nc(C)cc3C)C2=O)c1 (configuration not stated)	0.6	0.9	39	3	12
CC(C)CC(c1nnnn1Cc1ccccc1)N1CCC(C(N)=O)CC1 (configuration not stated)	x	x	x	34	x
CSc1ccccc1NC(=O)CN(c1ccccc1Br)S(C)(=O)=O	x	x	x	11	x
O=C(OC(c1ccccc1)c1nccc2ccccc12)c1cc([N+](=O)[O-])cc([N+](=O)[O-])c1 (configuration not stated)	x	x	x	4	x
CC1C(=NO)C(C)C(c2ccccc2)NC1c1ccccc1 (configuration not stated)	0	0.7	98*	6	30
NC(=O)c1ccccc1NS(=O)(=O)c1ccc2c(c1)OCCO2	0.2	1.3	76*	4	-25
Cc1cccc2cc(CN(Cc3cccs3)S(=O)(=O)c3ccc4c(c3)OCCO4)c(=O)[nH]c12	x	x	x	17	x
CC(C)(C)c1ccc(C(=O)CS(=O)(=O)c2ccccc2)cc1	0.6	1	44	48*	-4
COCCNC(=O)CN1CCN(Cc2cccc(Cl)c2)C1=O	1	1	2	8	0
Cc1ccc(NC(=O)C2CCCN2S(=O)(=O)c2ccc3c(c2)CCC(=O)N3)cc1Cl (configuration not stated)	0.4	0.1	60*	15	89*
Cc1cc(C)c(NC(=O)CSc2ccc3nnc(CCNC(=O)c4ccccc4)n3n2)c(C)c1	x	x	x	19	x
CCOC(=O)c1c(C)oc2c(CC(=O)c3ccccc3)c(Cl)c(O)c(O)c12	x	x	x	34	x
SMILES	CYP2C19 act	CYP2C9 act	CYP2C19 inh	Measles CPE	CYP2C9 inhib
Cc1sc2nc(SCc3nnc(-c4cccs4)o3)n(C3CCCC3)c(=O)c2c1C	0.7	0.2	26	13	83*
O=C(N/N=C/c1ccccc1)c1sccc1OCc1ccc(F)cc1	0.6	0.3	37	3	70*
C=CCN=C(NC#N)SCCc1ccccc1	0.1	0.5	93*	23	52*
COc1ccc(/C=C/C(=O)O)cc1COc1ccccc1C	x	x	x	10	x
O=C(NCCn1ccc2ccccc21)c1ccc2c(c1)OCO2	0.3	0.9	65*	7	13
C/C(=N\NC(=O)CSCc1ccc(Cl)cc1)c1ccc2c(c1)OCCO2	0.2	0.4	84*	1	64*
O=[N+]([O-])c1ccc(O)c(NC(=S)Nc2ccccc2)c1	0.4	0.1	56*	20	91*
Cc1cc(C)c2c(N)c(C(=O)N3CCN(c4ncccn4)CC3)sc2n1	0.5	0.6	50*	3	42
CCc1cccc(C)c1NC(=O)CNCc1ccccc1	x	x	x	21	x
CC(=O)Nc1ccc(S(=O)(=O)Nc2nc3ccccc3s2)cc1	0.7	0.4	33	26	62*
